Reference: ChEMBL document CHEMBL3988442, “University of Dundee, Small-Polar-MMV Screening Library” (2021)
Hit rate of the full screen: of about 48,000 compounds, about 13,000 (27%) showed an effect of 50% or more. The list shows a part of the results.

system: Wolbachia pipientis; assay: Anti-Wolbachia Cell-Based Screen; assay type: functional; design: scale not given: in the data most compounds retested in dose-response had high values; conditions: 5 µM

Row | Structure (SMILES) | Percent Effect
1 | Clc1cc(N2CCC(N3CCCC3)CC2)nc2[nH]ccc12 | 113%
2 | O=c1c2ccc(C(F)(F)F)cc2ncn1CCCN1CCCCC1CO (stereo unspecified) | 127.8%
3 | O=C(CN1CCOC1=O)N1CCc2nnc(-c3ccccc3)n2CC1 | 3.396%
4 | Cc1nc(N2CCN(C)CC2)ncc1C(=O)N1CCCCC1 | 123.3%
5 | CNC(=O)N1CCC2(CC1)CC[C@@]1(C(=O)NC)CN(S(C)(=O)=O)C[C@@H]21 | 99.51%
6 | CCN(CC(C)C#N)C(=O)CNc1ccc(C(N)=O)c(C)c1 (stereo unspecified) | 94.3%
7 | CCOCC1CN(C(=O)c2cnoc2C)Cc2cnn(C)c21.O=C(O)C(F)(F)F (stereo unspecified) | 112.3%
8 | CN1CCC(N2CCC(C(=O)N(C)C)CC2)CC1.O=C(O)C(F)(F)F.O=C(O)C(F)(F)F | 107.5%
9 | CN(C)C1COC2(CCN(C(=O)c3cccnc3)CC2)C1 (stereo unspecified) | -11.3%
10 | COc1ccc(CN2CCC(c3cc(O)nc(C)n3)C2)c(OC)c1.O=C(O)CC(O)(CC(=O)O)C(=O)O (stereo unspecified) | 122.8%
11 | Cc1cnn(CCNCC(=O)NCc2ccccc2)c1 | 3.726%
12 | CCN1CC2(CC1=O)CN(C(=O)C(C)C)CCN(S(C)(=O)=O)C2 (stereo unspecified) | 4.611%
13 | CC(C)C(=O)N1CCC(CNc2nc(C(C)C)nc3c2cnn3C)CC1 | -5.658%
14 | CC(C)(C)Nc1nc(-c2cccnc2)c(-c2ccnc(NCCO)n2)s1 | 93.88%
15 | CS(=O)(=O)N1C[C@@H]2COC[C@@H](CC(=O)N3CCCCO3)[C@@H]2C1 | -9.378%
16 | CCc1ccc(C2CC(=O)Nc3n[nH]cc32)o1 (stereo unspecified) | 13.18%
17 | Cc1cc(Nc2ccc3c(c2)CC(=O)N3)nc(C(C)C)n1 | 5.406%
18 | CC(Cn1cccn1)NCc1nc(-c2ccc3c(c2)OCO3)no1 (stereo unspecified) | -6.149%
19 | O=C(c1ccc(C2CCCN2)s1)N1CCC2(CCCO2)CC1 (stereo unspecified) | 16.77%
20 | O=C1N(C2CCCCC2)C[C@H]2CN(C3CCC3)CCN12 | -8.618%
21 | CS(=O)(=O)NC1CCN(C(=O)COCc2ccccc2)CC1 | -3.192%
22 | O=C(O)C(F)(F)F.O=C([C@H]1CC[C@@H]2[C@@H](CCN2C2CCOCC2)O1)N1CCOCC1 | 111.7%
23 | CCS(=O)(=O)CCNC(=O)[C@@]12CNC[C@@H]1CN(C1CCCC1)C2 | 17.06%
24 | CCS(=O)(=O)c1ccc2oc([C@H]3CCN(Cc4ccccn4)C3)nc2c1 | -4.332%
25 | CCOc1cc(C)nc(N2CCN(C(=O)c3ccc[nH]3)CC2)n1 | -4.872%
26 | CO[C@@H]1CCN(S(=O)(=O)c2cccs2)[C@H]1Cc1ccccc1 | 7.736%

Row | Structure (SMILES) | Percent Effect
27 | Cc1noc(CCCNC(=O)C2CSCN2C(=O)C(C)(C)C)n1 (stereo unspecified) | -2.864%
28 | O=C(C[C@@H]1COC[C@H]2CN(C3CCCC3)C[C@@H]12)N1CCCCO1.O=C(O)C(F)(F)F | 2.72%
29 | COc1ccc(C(=O)Nc2ccccc2-c2ccc(=O)n(C)n2)nn1 | -4.369%
30 | O=C(COC1CCCCC1)Nc1ccn(CCc2ccncc2)n1 | -1.367%
31 | COCc1cccc(NC(=O)N(C)Cc2ncc(C)c(OC)c2C)c1 | -2.673%
32 | COCCNC(=O)Cn1ccc2sc(C)cc2c1=O | 165.3%
33 | CC(C)NC(=O)CNC(=O)OC(C)(C)C | -14.72%
34 | COCCCN1CC2(CCCN(c3ncc(Cl)cc3F)C2)CCC1=O (stereo unspecified) | -2.307%
35 | CN1N=C(c2nc(Cc3cccc(Br)c3)no2)CCC1=O | -6.645%
36 | CCNC(=O)N1CC[C@H]2CC(=O)N(C3CCCCC3)CC[C@H]2C1 | 0.2272%
37 | CCNc1cc2c(nn1)CCN(C(=O)c1ccc3cc[nH]c3c1)C2 | 0.8681%
38 | Cc1nc(C)n(C2CCCN(C(=O)c3csnn3)C2)n1 (stereo unspecified) | -2.311%
39 | Cc1cc(C2CCCN2C(=O)Cn2c(C)cc(=O)c3ccccc32)on1 (stereo unspecified) | -2.941%
40 | O=C(NC1CC1)[C@@H]1CCO[C@@H]2CCN(CC3CCC3)C[C@@H]21.O=C(O)C(F)(F)F | 20.69%
41 | CNc1ncc(-c2csc(NC(=O)C[C@H]3COCCN3)n2)cn1.Cl | 71.35%
42 | CCOC(=O)[C@H]1[C@@H](O)C(=O)N(C)C12CCN(C(=O)CC(C)(C)C)CC2 | 89.62%
43 | CCn1ccc(CN(C)C(=O)CSc2nnc(N)s2)n1 | 5.02%
44 | CC(SCc1ccc(Br)c2cccnc12)C(N)=O (stereo unspecified) | -7.187%
45 | CN(C)c1ncccc1CNC(=O)N1CCCC1c1ccsc1 (stereo unspecified) | -3.064%
46 | COc1ccc(OC)c(C(=O)N(C)Cc2ncc(C)c(OC)c2C)c1 | -4.561%
47 | CC(C)COC(=O)N1CCN(C(=O)c2ccc3nccn3c2)CC1 | -2.651%
48 | Cc1nnc(CN2CCN(CCOc3ccccc3C#N)CC2)n1C | -3.944%
49 | CC[C@H]1CN(S(C)(=O)=O)CC[C@H]1CC(=O)NCCSC | -2.393%
50 | CCOCC(=O)Nc1cc(C)cnc1OC | -15.44%
51 | CN(Cc1ccccn1)C(=O)c1cc(CN2CCC(O)CC2)on1 | -20.11%
